Molecules are shown by their SMILES. The campaign covered roughly 290,000 compounds. About 3,000 (1%) were called active. The sample as a whole holds a higher share of actives than the screen did. Values without a mark were called inactive. Cut-off read from the data, not from the text of the source: active = inhibition mostly above about 36% (no sharp cut-off); inactive = mostly below about 34%.

A short description of this assay: inhibition of NOD1-driven NF-kB reporter – cell-based, luminescence, uHTS, primary screen (AID 1578).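 Note: HEK-293T reporter cells stimulated with the NOD1 agonist gamma-tri-DAP.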 The note with it: NOD1-driven NF-kB luciferase reporter cells, at 4 µM, stronger effect = higher value. (In a reporter assay the amount or activity of a reporter protein is the signal.)
`CCOC(=O)N1CCC(NC(=O)CN2C(=O)CSc3nc(C)cc(C)c32)CC1`: the inhibition was -2.4%. Regarding `N=c1ccn(Cc2ccc(Cl)cc2)cc1`, the inhibition is 30.5%. Next, `COc1ccc(CCn2c(C)cc(C(=O)CSc3nnnn3-c3ccccc3)c2C)cc1OC`: -55.4%. Next, `O=C(NCc1ccccc1)C1CCCC1`: 67.7% (active); `O=c1cc(-c2c(F)c(F)c(F)c(F)c2F)oc2ccccc12`: 36.7%. `CCOC(=O)Cc1csc(SC(C)C(=O)NCC(=O)Nc2ccc(F)c(F)c2F)n1` (stereo not drawn): the inhibition is -36.3%. In the case of `CCN(CC)S(=O)(=O)c1ccc2c(c1)[nH]c(=S)n2CC`, the inhibition was -41.3%.

Consider `CSc1ccc(NC(=O)Nc2cccn(Cc3ccccc3F)c2=O)cc1`, for which the inhibition was 89.6% (active).

For `CC(C)(C)C(=O)NC(=S)Nc1sc2c(c1C#N)CCCCC2`, the inhibition is -10.7%. Next, `O=C(c1ccc(S(=O)(=O)Nc2ccccc2)cc1)N1CCCCCCC1`: -14.1%. Next, `Cc1ccnc(SCC(=O)n2c3c(c4ccccc42)CC(C)CC3)n1` (stereo not drawn): 8.4%; `Cc1ccc(C2C3C(=O)N(c4ccc(C)cc4)C(=O)C3N3CCCN23)cc1` (stereo not drawn): -7.6%.

`Cc1cccc(C(=O)N2CCN=C2SCc2ccc([N+](=O)[O-])cc2)c1`: the inhibition is 41.9% (active). Under `Cc1ccc(C(=O)NC(=S)NNS(=O)(=O)c2ccc(C)cc2)cc1` stands -34.4%; under `O=C(CS(=O)(=O)c1ccccc1)Nc1ncc([N+](=O)[O-])s1`, -39%; under `O=C(O)CCCC(=O)Nc1ccc(N=Nc2ccccc2)cc1`, -13.6%. Next, `CCOC(=O)c1ccc(NC(=O)Cn2cnc3cc(C)c(C)cc32)cc1`: 33% (active). Next, `COc1cccc(/C=C2\SC(=S)N(CCCC(=O)Nc3cc(C)on3)C2=O)c1`: -22.5%; `COc1ccc(C(=O)Nc2nnc(Cc3ccccc3)s2)c(OC)c1`: -43.9%.

Turning to `COc1ccc(N2C(=O)CC(Sc3nc4c(cc3C#N)CCC4)C2=O)cc1` (stereo not drawn), the inhibition is -26.6%. Under `CCOc1ccc(/C=N/NC(=O)c2ccc(CSc3nc4ccccc4[nH]3)cc2)cc1` stands 66.9% (active).

For the compound `CCCc1cc(C(=O)Nc2cc(C)nn2-c2ccccc2)no1`, the inhibition is 9.1%. Next, `CC1=NN(c2cccc(C(=O)O)c2)C(=O)/C1=C\C=C/c1ccccc1`: 58.9% (active); `O=C(CSc1ncccc1C(=O)O)NC12CC3CC(CC(C3)C1)C2`: -37.8%. Under `COc1ccc(C(=O)Nc2sc3c(c2C(=O)O)CC(C)(C)OC3)cc1` stands -23.2%; under `Cc1cc2nc(-c3ccc(SCC(=O)NC(C)C)nc3)[nH]c2cc1C`, 23.9%; under `Cn1c(=O)c2nc(Cl)c(-c3ccccc3)nc2n(C)c1=O`, -30.8%. Under `CC(=O)Nc1nnc(/C=C/c2cccc([N+](=O)[O-])c2)s1` stands 46%. Turning to `ClCc1cc2ccccc2nc1Cl`, the inhibition is -27%. Next, `COc1ccc(C2NC(=O)NC3=C2C(=O)CCC3)cc1` (stereo not drawn): -30.7%; `CCCn1nnnc1SCC(=O)N1CCCc2ccccc21`: -20%. Next, `COc1ccc2c(=O)c(Oc3ccc(C(=O)O)cc3)c(C(F)(F)F)oc2c1`: 47.7% (active); `Cc1ccc(OCC(O)CNC2CCCC2)cc1C` (stereo not drawn): 62.6% (active); `Cc1ccc(C)c(N2CCN(C(=O)CCS(=O)(=O)c3cccc4nonc34)CC2)c1`: 1.8%.

In the case of `CC(C)(C)c1ccc(/C=N/Nc2cccc(C(=O)O)c2)cc1`, the inhibition is -13.1%. Under `Cc1nc2ccc(NC(=O)c3cccs3)cc2c(=O)n1Cc1ccc(Cl)cc1` stands 23%.

Turning to `Cc1c(C(=O)NN2CCOCC2)oc2c1ccc1ccccc12`, the inhibition is -35.1%. Under `Cc1ccccc1C(=O)N/N=C/c1ccc([N+](=O)[O-])s1` stands 11%; under `CC1(C)CC(N2CCCC2)=CC(=[N+]2CCCC2)C1`, 27.8%; under `Cc1cccc(N(Cc2ccccc2)C(=O)CCl)c1`, -31.5%. Under `COc1ccc(CNC(=O)C(c2ccco2)N(Cc2cccs2)C(=O)Cc2cccs2)cc1` (stereo not drawn) stands 2%. As to `COc1cccc(NC(=O)C2CCN(S(=O)(=O)c3ccc4c(c3)CC(C)N4C(C)=O)CC2)c1` (stereo not drawn), the inhibition is -22.9%.

As to `Cc1cccc(/N=C/c2c(O)ccc3oc4c(c23)CCCC4)n1`, the inhibition is 3.8%. Next, `Cc1cc(C)nc(NC2=NCC(=O)N2CCc2c[nH]c3ccccc23)n1`: -8.6%; `O=C(NC(=S)Nc1ccc2[nH]c(=O)[nH]c2c1)c1cc(Br)ccc1Cl`: 47.4% (active). Next, `CN1C(=O)C(C)(C)c2cc(S(=O)(=O)NCCc3ccc(Cl)cc3)ccc21`: -14.4%. Under `COc1ccc(NC(=O)c2ccc(C)cc2)cc1` stands -19.2%; under `COc1cc2c(cc1OC)C(c1ccc(-c3ccc(Cl)c(Cl)c3)o1)=NCC2`, 63.1%. Take `CCC(=O)c1ccc(SC(=O)N(C)C)cc1O`: the inhibition is -4.8%. Next, `CCN1CCN(Cc2ccc(C(=O)Nc3ccc(C)c(NCc4cnc(NC(=O)OC)cn4)c3)cc2C(F)(F)F)CC1`: -2.2%; `CSc1nc(C)cc(OCCNS(=O)(=O)c2cc(C)ccc2C)n1`: -15%. Next, `Cc1cc(NC(=O)CN(C)C)c([N+](=O)[O-])cc1C`: -1.4%; `Cc1ccc([N+](=O)[O-])cc1NC(=O)CN(C1CCCCC1)S(=O)(=O)c1ccc(Cl)cc1`: -5%; `COc1ccc(-c2cn(-c3ccccc3)c(=S)[nH]2)cc1OC`: -4.4%. Take `O=[N+]([O-])c1cc([N+](=O)[O-])c(Oc2ccc(Cl)c3cccnc23)cc1NN1CCCCC1`: the inhibition was 44.7% (active). Next, `CN(C)/C=C1\N=C(c2cccnc2Oc2ccc(Cl)cc2)OC1=O`: -11.9%; `CC(=O)Nc1cccc(S(=O)(=O)N2CCCCCC2)c1`: -15.2%. Under `CCn1cc([N+](=O)[O-])c(C(=O)N2N=C(c3ccc(Cl)c(Cl)c3)CC2c2ccccc2O)n1` (stereo not drawn) stands -14.7%; under `N/C(=N\OC(=O)c1ccccc1)c1ccccn1`, 18.4%. Next, `O=C(CCN1C(=O)c2ccccc2C1=O)OCN1C(=O)c2ccccc2C1=O`: 11.2%.

With `N#C/C(=C(/O)CCl)c1nc(-c2ccccc2)cs1`, the inhibition is -4.2%. As to `CC(C)(C)S(=O)(=O)/C(C#N)=N/Nc1ccc(Cl)cc1`, the inhibition is 4.5%. Next, `O=C(Oc1cccc2cccnc12)c1cccc([N+](=O)[O-])c1`: -8.5%; `CN(Cc1ccccc1F)c1nc(-c2cccnc2)nc2ccccc12`: 25.5%. As for `CCCCC(CC)C(=O)Nc1cc(=O)[nH]c2nc3ccccc3n12` (stereo not drawn), the inhibition was -1.4%. In the case of `CN1CCN(C(=O)c2ccc(CSc3ccc(Cl)cc3)cc2)CC1`, the inhibition was -13.5%. Under `CCc1ccc(OCc2nnc(SCCN3CCOCC3)n2CC)cc1` stands -13.7%; under `CNC(=O)c1c(NC(=O)c2cccc(C)c2)sc2c1CCC2`, 109% (active). Next, `CCCC(C)NC(=O)/C=C/c1cccc([N+](=O)[O-])c1` (stereo not drawn): -26.2%. Next, `CCC1=Nc2cc(C(=O)NCC3CCCO3)ccc2Sc2ccc(Br)cc21` (stereo not drawn): 51.7% (active); `COc1ccc(S(=O)(=O)NNC(=O)C2CC(c3cccnc3)=NO2)cc1` (stereo not drawn): -24.9%.

For `COc1cccc(N=Nc2ccc3ccccc3c2O)c1`, the inhibition was -81.3%.

`Cc1[nH]c(-c2ccc(F)cc2)cc1C(=O)N1CCN(c2ccccc2)CC1`: the inhibition was -4.4%.

`Cc1cc(Br)ccc1OCCCCNCCO`: the inhibition is -40.2%.

For the compound `CC(OC(=O)c1ccco1)C(=O)NC1CCCC1` (stereo not drawn), the inhibition was -27.9%.

For the compound `Cc1nnc(NC(=O)CN2CCN(Cc3c(Cl)cccc3Cl)CC2)s1`, the inhibition was 2.8%. Next, `CCOC(=O)CNC(=O)C1Cc2ccccc2CN1S(=O)(=O)c1cccs1` (stereo not drawn): -33%; `N#Cc1c(N)nc(SCc2ccncc2)c(C#N)c1-c1cccs1`: 61.6%; `CC1CN(Cc2c(O)ccc3c(=O)c(-c4ccccc4)coc23)CC(C)O1` (stereo not drawn): -13.3%. Under `CCCCNS(=O)(=O)c1ccc2nc(SCC(=O)c3ccc(C#N)cc3)[nH]c2c1` stands -14.8%.

`Nn1cnnc1N/N=C/c1cc(Br)cc(Br)c1O`: the inhibition was 82.4% (active). Under `COc1ccc(/C=C/C(=O)Oc2ccc(C)cc2)cc1` stands -12.4%; under `O=C(Cc1ccc(Cl)cc1)Nc1ccccc1Sc1ccccc1`, -16.9%. Next, `Cc1cc(C)n(C(=O)/C(C#N)=C/N(C)C)n1`: -47.6%. Turning to `CN(C)S(=O)(=O)c1cccc(NC(=S)N/N=C/c2cc(Br)ccc2O)c1`, the inhibition is -11.2%. On to `COc1ccccc1CNC(=O)CSc1n[nH]c(N)n1`, for which the inhibition was -8.6%. Under `N#Cc1ccc(-n2c(-c3ccccc3)nnc2-c2ccccc2)cc1C#N` stands 42.1% (active); under `COC(=O)N/N=C/c1cc(C)n(-c2ccc(F)cc2)c1C`, -30%. Next, `CC1CCc2cc(F)ccc2N1C(=O)CSc1nnc2c(n1)[nH]c1ccc(F)cc12` (stereo not drawn): 25.7%. Under `CCCn1c(SCC(=O)Nc2nonc2C)nnc1-c1ccoc1C` stands -22.4%; under `COc1ccc(-c2noc(CCC(=O)NCCc3ccccc3)n2)cc1OC`, -7.8%; under `COc1ccc(/C=N/Nc2ccccc2C(=O)O)cc1Cn1cc([N+](=O)[O-])cn1`, -11.8%.

As for `Cc1cccc(OCC(=O)NNC(=O)CSc2ncc(C#N)c(N)n2)c1`, the inhibition was 98.2% (active). Take `C#Cc1ccc([C@H]2C=C(C(=O)N3CCN(Cc4ccc5c(c4)OCO5)CC3)O[C@@H](OCc3ccc(CO)cc3)C2)cc1`: the inhibition was 1.8%. As to `O=[N+]([O-])c1ccccc1S(=O)(=O)c1ccccc1`, the inhibition is -2.8%. Under `O=C(NCc1ccccc1)c1ccc(Cn2cc(C(F)(F)F)ccc2=O)cc1` stands -8.1%; under `COc1ccc(OC)c(-n2nnnc2SCC(=O)N2CCN(C(=O)c3ccco3)CC2)c1`, -16.1%. As to `CC1CCCN(c2nc3ccccc3nc2C(C#N)S(=O)(=O)c2cccs2)C1` (stereo not drawn), the inhibition is 13.4%. Under `C/C(=N\NC(=O)c1ccc(COc2ccccc2)cc1)c1ccncc1` stands -26.5%; under `Cc1ccc(-c2csc(N3CCN(CCCn4c(C(F)(F)F)nc5ccccc54)CC3)n2)cc1`, -23%. As to `Cc1ccc(NC(=O)c2ccc(OC(=O)C(C)Oc3ccc(Cl)cc3C)cc2)cc1` (stereo not drawn), the inhibition was -12.4%.

`Cc1cc(NC(=O)CCCS(=O)(=O)c2nc(-c3cccs3)cc(C(F)(F)F)n2)no1`: the inhibition was 91% (active). Next, `CCOc1ccc(N2C(=O)CC(/C=C3/N(C)c4ccccc4C3(C)C)C2=O)cc1` (stereo not drawn): -9.6%.

By inhibition is commonly meant the drop in the measured response relative to a control, in per cent.

The values above are taken from PubChem BioAssay AID1578 (Sanford-Burnham Center for Chemical Genomics, 2009).
